Reference: PubChem BioAssay (NCATS)
Inconclusive results are not listed. Unmarked numbers belong to inactive results. Active and inactive are the calls of the source. Calls come from the whole dose curve; as a rule, active = well fitted inhibition curve with a large enough effect; inconclusive = small, poorly fitted or top-dose-only effect; inactive = no such curve, though single readings can be large or run the other way.

Biological target: Aldehyde dehydrogenase 1A1 (Homo sapiens) (UniProt P00352)
Experiment: qHTS for Inhibitors of the Aldehyde Dehydrogenase Family (ALDH1A1) Confirmatory screens (AID 2061316); note: nearly all actives have a fitted effect of over 65% in size
Details: ALDH inhibition qHTS; series mostly up to 47.3 µM; activity change, negative = inhibition: at the top concentration
Potency is the fitted concentration of half-maximal effect.

Compound | Potency
COc1ccc(-n2c(C)cc(-c3nnc4n3CCCCC4)c2C)cc1 | 12700 nM (active)
[Cl][Pt].[NH2-].[NH2-].c1ccncc1 | 7120 nM (active)
COc1cccc(CNc2ccc(S(=O)(=O)Nc3nc(C)c(C)s3)cc2)c1O | 10100 nM (active)
CN1CN(c2ccccc2)C2(CCN(CCCC(=O)c3ccc(F)cc3)CC2)C1=O | 22500 nM (active)

Test system: not listed separately
Experiment: BET inhibitor-based combinations targeting novel dependencies in MECOM-rearranged (r) AML: SET-2 cell line (AID 2202231); note: nearly all actives have a fitted effect of over 35% in size;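 for viability: plate controls were DMSO treated cells for no effect and wells without cells for full effect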
Details: SET-2 AML cells viability, CellTiter-Glo luminescence, 48 h; viability: active compounds read low, concentration not given here
Method in brief: (§1)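 Viability of cells (500 per well) is scored by luminescent CellTiter-Glo at 48 hr post-dosing. Eleven-point titrations are normalized to DMSO and empty controls and reduced to AUC values.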

Compound | Potency | viability [%]
O=C(Nc1ccncc1)C(=O)c1cn(Cc2ccc(Cl)cc2)c2ccccc12 | 525 nM (active) | –
CN(C)NC(=O)CCC(=O)O | – | 87.9
COCC1(CO)C(=O)C2CCN1CC2 (configuration not stated) | 26300 nM (active) | –
N[C@@H]1C[C@H]1c1ccccc1 | – | 95.9
CCCCCCC(C)(C)c1cc(O)c2c(c1)OC(C)(C)C1CC=C(CO)C[C@H]21 (some centres not stated) | 23500 nM (active) | –
C/C(=C\c1csc(C)n1)[C@@H]1C[C@@H]2O[C@]2(C)CCC[C@H](C)[C@H](O)[C@@H](C)C(=O)C(C)(C)[C@@H](O)CC(=O)O1 | 18.6 nM (active) | –
CN(C)[C@@H]1C(=O)C(C(N)=O)=C(O)[C@@]2(O)C(=O)C3=C(O)c4c(O)cccc4[C@@](C)(O)[C@H]3[C@H](O)[C@@H]12 | – | 103
COc1cc([C@@H]2c3cc4c(cc3[C@@H](O)C3COC(=O)C32)OCO4)cc(OC)c1O (some centres not stated) | 468 nM (active) | –
COC(=O)[C@]12CCC(C)(C)C[C@H]1[C@H]1C(=O)C=C3[C@@]4(C)C=C(C#N)C(=O)C(C)(C)[C@@H]4CC[C@@]3(C)[C@]1(C)CC2 | 2350 nM (active) | –
C[C@H]1CCC/C=C/C2C[C@H](O)C[C@H]2[C@H](O)/C=C/C(=O)O1 (some centres not stated) | 332 nM (active) | –
COc1cc(C)[nH]c(=O)c1CNC(=O)c1c(C)n([C@H](C)C2CCN(CC(F)(F)F)CC2)c2ccccc12 | – | 101
Cn1c(COP(=O)(NCCBr)NCCBr)cnc1[N+](=O)[O-] | – | 123
Cc1sc2c(c1C)C(c1ccc(Cl)cc1)=NC(CC(N)=O)c1nnc(C)n1-2 (configuration not stated) | 263 nM (active) | –
COc1ccc(N(C(=O)Oc2c(C)cccc2C)c2ccnc(Nc3ccc(N4CCN(C)CC4)cc3)n2)c(OC)c1 | – | 117
CC(C)C[C@H](CN)CC(=O)O | – | 113
Cc1c(N)nc([C@H](CC(N)=O)NC[C@@H](N)C(N)=O)nc1C(=O)N[C@H](C(=O)N[C@@H](C)[C@H](O)[C@@H](C)C(=O)N[C@@H](C(=O)NCCc1nc(-c2nc(C(=O)NCCC[S+](C)C)cs2)cs1)[C@@H](C)O)C(O[C@H]1O[C@H](CO)[C@H](O)[C@@H](O)[C@H]1O[C@H]1O[C@H](CO)[C@@H](O)[C@H](OC(N)=O)[C@@H]1O)c1cnc[nH]1 (some centres not stated) | – | 100
CC(C)[C@]12O[C@H]1[C@@H]1O[C@]13[C@]1(O[C@H]1C[C@H]1C4=C(CC[C@@]13C)C(=O)OC4)[C@@H]2O | 59 nM (active) | –
CC1(C)C(=O)N(c2ccc(C#N)c(C(F)(F)F)c2)C(=S)N1Cc1ccc(-c2cn[nH]n2)cc1 | 16600 nM (active) | –
O=C(CBr)N1CC([N+](=O)[O-])([N+](=O)[O-])C1 | 38200 nM (active) | –
CC(=O)O[C@@]12CO[C@@H]1C[C@H](O)[C@@]1(C)C(=O)[C@H](O)C3=C(C)[C@@H](O)C[C@@](O)([C@@H](OC(=O)c4ccccc4)[C@H]21)C3(C)C | – | 103
COC(=O)[C@@]12OC[C@]34[C@H]([C@@H](O)[C@@H]1O)[C@@]1(C)CC(=O)C(O)=C(C)[C@@H]1C[C@H]3OC(=O)[C@H](OC(=O)/C=C(\C)C(C)C)[C@@H]24 | 26.3 nM (active) | –
C#CCN(C)[C@H](C)Cc1ccccc1 | – | 96.9
C[C@]12CC[C@H](O)CC1=CC[C@@H]1[C@@H]2CC[C@]2(C)C(=O)CC[C@@H]12 | – | 109
COc1cc2c(cc1F)C(c1ccccc1Cl)=Nc1c(n[nH]c1C)N2 | 13200 nM (active) | –

Test system: not listed separately
Experiment: BET inhibitor-based combinations targeting novel dependencies in MECOM-rearranged (r) AML: OCI-AML3 cell line (AID 2202232); note: nearly all actives have a fitted effect of over 35% in size;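 for viability (% of control): plate controls were DMSO vehicle wells for no effect and wells without cells for full effect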
Details: CellTiter-Glo luminescence, 48 h; Potency: OCI-AML3 viability; series mostly up to 46 µM; viability (% of control): at the top concentration
Method in brief: as §1

Compound | Potency | viability (% of control)
O=C(Nc1ccncc1)C(=O)c1cn(Cc2ccc(Cl)cc2)c2ccccc12 | 417 nM (active) | –
CN(C)NC(=O)CCC(=O)O | – | 81.3%
COCC1(CO)C(=O)C2CCN1CC2 (configuration not stated) | 4680 nM (active) | –
N[C@@H]1C[C@H]1c1ccccc1 | – | 93.7%
CCCCCCC(C)(C)c1cc(O)c2c(c1)OC(C)(C)C1CC=C(CO)C[C@H]21 (some centres not stated) | 26300 nM (active) | –
C/C(=C\c1csc(C)n1)[C@@H]1C[C@@H]2O[C@]2(C)CCC[C@H](C)[C@H](O)[C@@H](C)C(=O)C(C)(C)[C@@H](O)CC(=O)O1 | 5.9 nM (active) | –
CN(C)[C@@H]1C(=O)C(C(N)=O)=C(O)[C@@]2(O)C(=O)C3=C(O)c4c(O)cccc4[C@@](C)(O)[C@H]3[C@H](O)[C@@H]12 | – | 109%
COc1cc([C@@H]2c3cc4c(cc3[C@@H](O)C3COC(=O)C32)OCO4)cc(OC)c1O (some centres not stated) | 296 nM (active) | –
COC(=O)[C@]12CCC(C)(C)C[C@H]1[C@H]1C(=O)C=C3[C@@]4(C)C=C(C#N)C(=O)C(C)(C)[C@@H]4CC[C@@]3(C)[C@]1(C)CC2 | 2630 nM (active) | –
COc1cc(C)[nH]c(=O)c1CNC(=O)c1c(C)n([C@H](C)C2CCN(CC(F)(F)F)CC2)c2ccccc12 | 14800 nM (active) | –
Cc1sc2c(c1C)C(c1ccc(Cl)cc1)=NC(CC(N)=O)c1nnc(C)n1-2 (configuration not stated) | 93.4 nM (active) | –
CC(C)C[C@H](CN)CC(=O)O | – | 102%
Cc1c(N)nc([C@H](CC(N)=O)NC[C@@H](N)C(N)=O)nc1C(=O)N[C@H](C(=O)N[C@@H](C)[C@H](O)[C@@H](C)C(=O)N[C@@H](C(=O)NCCc1nc(-c2nc(C(=O)NCCC[S+](C)C)cs2)cs1)[C@@H](C)O)C(O[C@H]1O[C@H](CO)[C@H](O)[C@@H](O)[C@H]1O[C@H]1O[C@H](CO)[C@@H](O)[C@H](OC(N)=O)[C@@H]1O)c1cnc[nH]1 (some centres not stated) | – | 97.2% [at 15.6 µM]
CC(C)[C@]12O[C@H]1[C@@H]1O[C@]13[C@]1(O[C@H]1C[C@H]1C4=C(CC[C@@]13C)C(=O)OC4)[C@@H]2O | 29.5 nM (active) | –
O=C(CBr)N1CC([N+](=O)[O-])([N+](=O)[O-])C1 | 34000 nM (active) | –
COC(=O)[C@@]12OC[C@]34[C@H]([C@@H](O)[C@@H]1O)[C@@]1(C)CC(=O)C(O)=C(C)[C@@H]1C[C@H]3OC(=O)[C@H](OC(=O)/C=C(\C)C(C)C)[C@@H]24 | 7.4 nM (active) | –
C#CCN(C)[C@H](C)Cc1ccccc1 | – | 84.8%
C[C@]12CC[C@H](O)CC1=CC[C@@H]1[C@@H]2CC[C@]2(C)C(=O)CC[C@@H]12 | – | 107%
COc1cc2c(cc1F)C(c1ccccc1Cl)=Nc1c(n[nH]c1C)N2 | 3720 nM (active) | –
